# MLL CXXC-DNA inh: MLL CXXC-DNA interaction inhibition. MLL-CXXC / FITC-HOXA9 DNA fluorescence polarization. Potency, µM (top dose mostly 115 µM), hits mostly inhibitors. hit rate 0.037% among 290,000. AID 2662; active = well fitted inhibition curve with a large enough effect in the polarisation, with a control signal flat, not every such curve was filed as active; inconclusive = small, poorly fitted or top-dose-only effect, or effect the other way, or a change in a side signal; inactive = no such curve, though single readings can be large or run the other way; the % refers to the polarisation
#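 Purified MLL-CXXC (added from a 7 uM solution) was preincubated 5 min at ambient with pinned compounds in 50 mM Tris-HCl pH 7.5, 50 mM NaCl, 1 mM DTT, 0.05% BSA. Fluorescein-labeled HOX-A9 DNA (50 nM solution) followed, 30 min, then polarization read.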
# Epigenetic reg: epigenetic control regulation, reporter derepression; murine LDR cells, GFP reporter derepression, 30 h; Potency, µM (titrated, usually from 53.9 µM), actives largely listed as activators; hit rate 0.2% among 280,000; active = well fitted activation curve with a large enough effect; inconclusive = small, poorly fitted or top-dose-only effect; note: nearly all actives have a fitted effect of over 60% in size
#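 Murine LDR cells bearing a silenced CMV-driven GFP reporter were exposed to compound for 30 h at 37 C. After PBS washes, GFP-positive cells (20-120 um objects) counted by laser-scanning microplate cytometry.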
# ClpP mod: qHTS Assay for Activators of ClpP | ATP-dependent Clp protease proteolytic subunit (Bacillus subtilis (strain 168)), P80244 | purified B. subtilis ClpP, FRET peptide cleavage, 20 min | Potency, µM (top dose mostly 57.5 µM) | hit rate 1.9% among 340,000; active = well fitted falling curve with a large enough effect; inconclusive = small, poorly fitted or top-dose-only effect; inactive = no such curve, though single readings can be large or run the other way; note: the source files actives as falling curves though it sought activators and does not explain the sign; nearly all actives have a fitted effect of over 65% in size
#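 ClpP 10 microg/mL final, pH 8 Tris/KCl buffer with BSA, glycerol, Tween-20; compound pinned in; FRET-FV substrate; RT 20 min; Ex320/Em430; ΔFRET vs ADEP 5.8 microM, DMSO, no enzyme.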
# Menin MLL FP FL: menin-MLL binding inhibition, fluorescein peptide | Fluorescence polarization, fluorescein-MLL peptide displacement from menin | FP activity change, % at 61.4 µM | 290,000 tested, under 10 active; active = well fitted curve in the direction sought with a large enough effect in the polarisation, not every such curve was filed as active; inconclusive = small, poorly fitted or top-dose-only effect, or effect the other way, or a change in a side signal; inactive = no such curve, though single readings can be large or run the other way; the % refers to the polarisation
# Menin MLL FP TR: inhibitors of human menin-MLL interaction, mutant MLL peptide | O00255 | Menin + Texas Red MLL mutant peptide, fluorescence polarization | Potency, µM (highest dose often 61.6 µM), hits mostly inhibitors | hit rate 0.23% among 270,000 | AID 1768; active = well fitted inhibition curve with a large enough effect in the polarisation, with a control signal flat, not every such curve was filed as active; inconclusive = small, poorly fitted or top-dose-only effect, or effect the other way, or a change in a side signal; inactive = no such curve, though single readings can be large or run the other way; the % refers to the polarisation
# PINK1 expr mod: PINK1 expression modulation. PINK1 immunofluorescence, high-content cytometry, 24 h. Potency, µM (titrated, usually from 76.6 µM), most hits filed as activators. hit rate 0.2% among 410,000; active = well fitted activation curve with a large enough effect; inconclusive = small, poorly fitted or top-dose-only effect; cell line not stated here; note: nearly all actives have a fitted effect of over 65% in size
#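 Fluorescence from anti-PINK1 antibody, together with nuclear and cell stains, was scanned on a laser-scanning cytometer. Before staining, stable-line cells were incubated 24 hours with compounds at 5 concentrations; primary antibody 12 h at 10 degrees C.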
# Hits are given with their value; 0 = inactive; ? = inconclusive; - = no result given. The list is not random: actives were taken first. Their share in the collection is about 1.9%.
SMILES,MLL CXXC-DNA inh,Epigenetic reg,ClpP mod,Menin MLL FP FL,Menin MLL FP TR,PINK1 expr mod
O=c1c(-c2ccccc2)c(O)c2ccccc2n1-c1ccccc1,0,-,?,0,0,0
Cn1cc(C(=O)N2CCC3(CC2)OCCO3)c2c3ccccc3n(C)c2c1=O,0,0,14µM,0,0,0
CCn1cc(C(=O)N2CCOCC2)c2ccccc21,0,0,0,0,0,0
Cc1cc(OCC(=O)NCC(O)c2ccccc2)c2c3c(c(=O)oc2c1)CCCC3 (centres undefined),0,-,0,0,0,0
CCOC(=O)C(C)Oc1cc(C)cc2oc(=O)c3c(c12)CCCC3 (centres undefined),0,0,16µM,0,0,0
CCc1cccc(NC(=O)c2ccc(NC(=O)N3CCSc4ncccc43)cc2)c1,-,0,?,-,-,0
CCOc1ccc(C(=O)Nc2nnc(S(=O)(=O)N(C)Cc3ccco3)s2)cc1,0,-,0,0,0,0
CCCCCCn1c(N)c(C(=O)NCCN2CCOCC2)c2nc3ccccc3nc21,0,0,25µM,0,0,0
CCCCCCOC(=O)c1ccccc1N,0,0,22µM,0,0,0
COc1cc2[nH]c(=O)n(-c3ccccc3)c(=O)c2cc1OC,0,0,25µM,0,0,0
CCCCOC(=O)c1ccccc1N,-,-,0,-,-,0
O=C(Nc1cc(C(F)(F)F)cc(C(F)(F)F)c1)c1cc(Cl)ccc1O,-,-,-,0,?,-
Cc1cc(OCC(=O)OC(C)C)c2c3c(c(=O)oc2c1)CCCC3,0,0,35µM,0,?,0
O=C(Nc1ccc(Br)cc1)c1ccc(Cl)c(S(=O)(=O)N2CCCCCC2)c1,-,0,0,-,-,0
CC(CCC(=O)O)C1CCC2C3C(=O)C[C@@H]4CC(=O)CC[C@@]4(C)C3CC(=O)[C@]12C (some centres undefined),?,0,-,0,0,0
O=C(CNC(=O)OCc1ccccc1)NCC(=O)Nc1ccc(Br)cc1C(=O)c1ccccc1,0,0,25µM,0,0,0
CC(=O)N1CCC2(CC1)CC(=O)c1cc(OCC(=O)N3CCN(C)CC3)ccc1O2,?,0,20µM,0,0,?
C[C@]12C=CC(=O)C=C1CCC1C2=CC[C@]2(C)[C@@H](C(=O)CN3CCN(c4cc(N5CCCC5)nc(N5CCCC5)n4)CC3)CC[C@@H]12 (some centres undefined),0,0,-,0,?,-
Cn1c2ccccc2c2cnn(CC(=O)N3CCC4(CC3)OCCO4)c(=O)c21,0,0,-,0,0,-
Cc1ccc(Cl)cc1N1CCN(C(=O)c2cn(CC(C)C)c(=O)c3c2c2ccccc2n3C)CC1,-,0,13µM,-,-,0
CCC(C)C(=O)c1c(O)c(C)c2oc3c(C)c(O)c(C(=O)C(C)CC)c(O)c3c2c1O (centres undefined),-,0,-,0,?,16µM
Nc1c(C(=O)NCCCc2ccccc2)c2nc3ccccc3nc2n1Cc1cccs1,0,0,?,0,-,0
CC(=O)c1c(O)n(-c2cccc(Cl)c2)c(=O)[nH]c1=O (tested in a mixture with another compound),0,0,0,?,-,0
CCN1C(=O)c2ccccc2Sc2ccc(NC(=O)Nc3ccc(Br)c(C)c3)cc21,-,0,0,-,-,16µM
O=C(c1cc2c(s1)-c1ccccc1OC2)N1CCC2(CC1)OCCO2,0,0,28µM,0,?,0
SMILES,MLL CXXC-DNA inh,Epigenetic reg,ClpP mod,Menin MLL FP FL,Menin MLL FP TR,PINK1 expr mod
Cc1cc(OCC(=O)NC2CCS(=O)(=O)C2)c2c3c(c(=O)oc2c1)CCC3 (centres undefined),0,0,3.2µM,0,0,0
Cc1nnc(N2CCC(C(=O)NCc3ccc(N(C)C)cc3)CC2)c2nn(-c3ccccc3)c(C)c12,-,0,?,-,-,0
Cn1c(C(=O)N2CCC3(CC2)OCCO3)cc2c(=O)n(C)c3ccccc3c21,0,0,0,0,0,0
CC(C)Cn1cc(C(=O)N2CCC3(CC2)OCCO3)c2c3ccccc3n(C)c2c1=O,0,0,16µM,0,0,0
O=C(O)c1cc(Oc2ccc([N+](=O)[O-])cc2)cc(Oc2ccc([N+](=O)[O-])cc2)c1,-,-,-,0,?,-
CCN1C(=O)c2ccccc2Sc2ccc(C(=O)N3CCC4(CC3)OCCO4)cc21,0,0,0,0,?,0
CC(=O)O[C@H]1C[C@H]2CC[C@@H]3[C@H]4C[C@@H]([N+]5(C)CCCCC5)[C@@H](OC(C)=O)[C@]4(C)CC[C@@H]3[C@@]2(C)C[C@@H]1[N+]1(C)CCCCC1,-,0,-,?,0,-
O=C(CNC(=O)OCc1ccccc1)Nc1ccc(Br)cc1C(=O)c1ccccc1,0,0,0,0,0,0
CS(=O)c1ccc(-c2nc(-c3ccc(F)cc3)c(-c3ccncc3)[nH]2)cc1 (centres undefined),-,0,-,?,0,-
CN1CCCCC1c1cccnc1 (centres undefined),-,0,-,-,-,-
C[C@@H]1C(=O)O[C@@H]2C[C@]34[C@H]5C[C@@H](C(C)(C)C)[C@@]36[C@@H](OC(=O)[C@@H]6O)O[C@@]4(C(=O)O5)[C@@]12O,-,0,-,0,0,-
CN1C(=O)C(=Cc2ccc(OCC(=O)Nc3ccccc3)cc2)C(=O)N(C)C1=O,0,-,16µM,-,-,0
CCCC/C(=N/O)c1c(C)[nH]c2ccccc12,0,0,28µM,0,0,0
CCN(CC)c1ccc(N=Cc2c(O)n(Cc3ccccc3)c(=O)[nH]c2=O)cc1,?,13µM,0,?,0,0
COC(=O)C(C)Oc1cc(C)cc2oc(=O)c3c(c12)CCC3 (centres undefined),0,0,0,0,0,0
NCCc1cc(O)c(O)cc1O,0,0,0,?,40µM,0
C/C(CC(=O)Nc1cc(C)ccn1)=N\NC(=O)c1ccncc1,0,-,-,0,?,0
Cn1c2ccccc2c2c(C(=O)N3CCC4(CC3)OCCO4)cn(C3CCCCC3)c(=O)c21,0,0,18µM,0,0,0
CC(C)CCCC(C)C1CCC2C3CC(O)[C@@]4(O)CC(O)CC[C@@]4(C)C3CC[C@@]12C (some centres undefined),-,0,-,0,?,0
CCCCn1c(N)c(C(=O)NCc2cccs2)c2nc3ccccc3nc21,0,?,25µM,0,?,0
COc1cc2[nH]c(=O)n(-c3cccc(Cl)c3)c(=O)c2cc1OC,0,0,28µM,0,0,0
CN1CCCC1c1ccc(=O)[nH]c1 (centres undefined),-,-,32µM,-,-,0
C[C@H](CCC(=O)O)[C@H]1CC[C@@H]2[C@H]3[C@@H](CC[C@@]21C)[C@]1(C)CC[C@H](O)C[C@@H]1C[C@@H]3O,-,0,-,0,?,-
COC(=O)C(C)Oc1cc(C)cc2oc(=O)c3c(c12)CCCC3 (centres undefined),0,0,25µM,0,0,0

# Screens as filed in PubChem BioAssay.
